Experimental findings from PubChem BioAssay (NCI) are described below.

The panel holds about 83,000 compounds, 20% with a hit somewhere; the sample as a whole holds those more often.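 48-hour exposure, single concentration, 96-well plates; percent growth endpoint where 0 means no net growth. Active: below 10.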 A number with no mark means an inactive call. Calls of active or inactive are those of the source.

The subject of this assay is MDA-MB-468 breast. Briefly: NCI-60 one-dose screen, 48 h (100 = growth as untreated, 0 = no growth, -100 = all killed). The following applies: 10 µM unless noted.
As for `CCOC(=O)c1c(C)nc2c(c1N)C(=O)C(=O)N2CCc1ccc(OC)c(OC)c1`, the growth is 49%. The same measure for `CNC(=O)NN`: 107%; for `CC(C)CCC[C@@H](C)[C@H]1CC[C@H]2[C@@H]3CC=C4C[C@@H](C(C(=O)O)C(=O)O)CC[C@]4(C)[C@H]3CC[C@]12C`: -32% (active).

For `O=C(Cc1ccc(/C=C/C(=O)c2ncc[nH]2)cc1)Nc1ccccc1`, the growth was 22.2%.
